Vaccinia mCherry: qHTS for Stage-Specific Inhibitors of Vaccinia Orthopoxvirus: mCherry Reporter Primary qHTS; Vaccinia virus mCherry reporter infection, fluorescence; Potency, µM (doses to about 36.5 µM), for the others: top-dose activity change, negative = inhibition, most hits filed as inhibitors; hit rate 0.63% among 310,000; AID 720579, 2013; calls by dose curve; tested in A549 cells; also: potency is read from the fitted curve at half-maximal effect; nearly all actives have a fitted effect of over 35% in size
MARV entry inh: qHTS for inhibitors of binding or entry into cells for Marburg Virus; Marburg virus pseudotyped entry inhibition, cell reporter; Potency, µM (doses to about 37.8 µM), inactives show top-dose activity change, negative = inhibition, usual class: inhibitors; hit rate 1.8% among 300,000; AID 540276, 2011; calls by dose curve; tested in HEK293 cells; also: potency is read from the fitted curve at half-maximal effect
VACV Venus inh: qHTS for Stage-Specific Inhibitors of Vaccinia Orthopoxvirus: Venus Reporter Primary qHTS; Vaccinia virus Venus reporter expression, fluorescence; Potency, µM (titrated, usually from 36.5 µM), inactives show top-dose activity change, negative = inhibition, most hits filed as inhibitors; hit rate 0.46% among 330,000; AID 720580, 2013; calls by dose curve; tested in A549 cells; also: potency is read from the fitted curve at half-maximal effect; nearly all actives have a fitted effect of over 30% in size
Lassa entry inh: qHTS for Inhibitors of binding or entry into cells for Lassa Virus; Lassa virus pseudotype entry inhibition, cell reporter; Potency, µM (titrated, usually from 37.9 µM), for the others: top-dose activity change, negative = inhibition, hits mostly inhibitors; hit rate 1.2% among 300,000; AID 540256, 2011; calls by dose curve; tested in HEK293 cells; also: potency is read from the fitted curve at half-maximal effect; nearly all actives have a fitted effect of over 50% in size
HCMV inh: qHTS Assay for inhibitors of the human cytomegalovirus (HCMV). AID 1259415, 2018. activity change, negative = inhibition, % at 57.5 µM. HFF cells, HCMV-luciferase reporter, 72 h; stronger effect = lower value. hit rate 4.5% among 410,000; in the data active = activity change below about -60%; inconclusive = no clear call, values can overlap the other calls; inactive = above about -39%
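HFF cells seeded 16 h at 37C, treated with compounds, infected with luciferase-reporter HCMV at MOI 1 PFU/cell; luciferase read at 72 h post infection, normalized to buffer-only and Salinomycin controls.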
FMDV inh: High Throughput Screening for Foot and Mouth Disease Virus Antivirals. Potency, µM (series often up to 57.9 µM), inactives show at the top dose activity change, negative = inhibition, most hits filed as inhibitors. FMDV antiviral cell-based qHTS. hit rate 1.2% among 410,000; calls by dose curve; tested in HEK293T cells; also: read-out not given here; potency is read from the fitted curve at half-maximal effect; nearly all actives have a fitted effect of over 45% in size
* hit, by the source's call; i = inactive; ? = inconclusive; · = not tested or not shown; ! = not confirmed by another sample; [ ] = another dose, or the depositor's remark. Sampled rows, rich in hits. Any-hit rate of the full collection: about 6.5%. % is scaled to controls: 0 for no effect and ±100 for the full control effect.

SMILES | Vaccinia mCherry | MARV entry inh | VACV Venus inh | Lassa entry inh | HCMV inh | FMDV inh
OC1(c2ccc(Cl)cc2)CCN(Cc2c[nH]c3ccccc23)CC1 | -3.3% | 2.82µM* | -17.4% | ? | ? | -23.4%
CN(C)S(=O)(=O)Oc1ccc(C(=O)Nc2cccc(C(F)(F)F)c2)cc1 | · | · | · | · | -76.2* | 14.1µM*
Cc1cccc(-n2cc(-c3ccc([N+](=O)[O-])cc3)[nH]c2=S)c1 | -9.6% | 2.9% | -8.1% | ? | -10.4 | 23.1%
COc1cccc(-n2c(-c3ccco3)nc3c(cnn3-c3ccc(Cl)cc3)c2=O)c1 | -23.8% | -27.8%[46.1 µM] | -15.6% | ? | -66.7* | ?
CC1=NNC(=O)/C1=C\c1cn(-c2ccccc2)nc1-c1ccccc1 | 10µM* | 3.98µM* | 10µM* | ? | -100.0* | 8.91µM*
COc1cccc([C@@H]2Oc3ccc(OC)cc3C[C@@H]2OC(=O)N[C@H]2CCCc3ccccc32)c1 | · | 3.1%[14.2 µM] | · | · | · | ·
CCN(CC)C(=O)c1cccc(-c2csc(C(O)c3cccc(Cl)c3)n2)c1 (centres undefined) | i | · | -10.9% | · | ? | 28.2µM*
CCc1ccc(/C=C2\SC(=S)N(CCCC(=O)Nc3ccccn3)C2=O)cc1 | · | ? | 4.8% | 11.2µM* | -103.0* | 20µM*
COc1cnc(-c2ccccn2)nc1Oc1ccc(Cl)c2ccccc12 | · | ? | · | ? | -100.3* | 3.16µM*
CCc1ccccc1N1C(=O)NC(=O)/C(=C\c2cc(C)n(C)c2C)C1=O | 10µM* | -4.9% | -25.7% | -11.8% | -34.1 | -19.8%
COC(=O)c1cc(NC(=O)c2ccc(Cn3cc(Cl)cn3)o2)cc(C(=O)OC)c1 | -12.4% | ? | -1.7% | -3.6% | -32.0 | ?
COc1cc(SC)ccc1C(=O)N1CCC(Cc2ccccc2)CC1 | · | ? | · | 8.2µM* | · | -25.1%
CN1C[C@@H]2C[C@H]1CN2c1cc2c(cc1F)c(=O)c(C(=O)O)cn2C1CC1 | · | · | · | · | 12.6 | ·
CCC(NC(=O)Nc1nnc(C(F)(F)F)s1)(C(F)(F)F)C(F)(F)F | 3.55µM* | 2.51µM* | 2µM* | 7.08µM* | -105.0* | ?
Cc1ccc(-n2c(=O)c3c4c(sc3n3c(C)nnc23)CO[C@H](C(C)C)C4)cc1 | · | 13.5% | · | · | · | ·
Cc1c(C(C)NC(=O)c2cc(COc3cccc4cnccc34)on2)cnn1C (centres undefined) | · | · | · | · | -85.5* | ?
Cc1[nH]n(-c2cccc3ccccc23)c(=O)c1/C=N/NC(=O)c1cccc([N+](=O)[O-])c1 | i | ? | -11.0% | -10.0% | -100.7* | -24.0%
Cc1ccccc1-n1c(SCC(=O)Nc2ccccc2Cl)nc2n[nH]c(C)c2c1=N | · | · | · | · | -21.8 | -24.0%
CC(C)(C)c1ccc(C(=O)Nc2c(C(=O)c3ccc(F)cc3)oc3ccccc23)cc1 | -1.9% | -5.2%[46.1 µM] | 1.9% | 8.4%[46.1 µM] | 1.0 | -22.9%
O=[N+]([O-])c1ccc(SCc2ccncc2)nc1 | -20.5% | · | -16.4% | · | -83.7* | 8.2%
CCOc1ccc(NC(=O)NCCn2nnc3cc(S(=O)(=O)N(C)C)ccc32)cc1 | -1.3% | · | -2.4% | 2.5%[46.1 µM] | 7.3 | -5.6%
CCCCc1c(-c2ccccc2OC)ncn1Cc1cccc(-c2ccccc2)c1 | -21.4% | · | ? | · | ? | ?
O=C(Nc1ccc(Cl)cc1)/C(=C/c1cccc(O)c1)c1nc2ccccc2s1 | 11.2µM* | ? | 10µM* | ? | -97.9* | 10µM*
O=c1c2ccccc2[nH]c(=S)n1CCCN1CCN(c2ccccc2F)CC1 | · | · | · | · | -62.8* | -13.1%
Cc1ccc(C)c(C(=O)CSc2nc(-c3ccccc3)nc3c2CCCC3)c1 | 5.4% | -23.1%[46.1 µM] | 11.2% | -3.3%[46.1 µM] | -9.9 | ?
O=C(NCCSCc1cccc(Cl)c1)C1CCN(S(=O)(=O)Cc2ccccc2)CC1 | 2.9% | 10.3%[46.1 µM] | -0.5% | 16.2%[46.1 µM] | -1.2 | -1.4%
COC(=O)c1cncc(C=Cc2c(C)cc(O)cc2C)c1 | · | · | · | 3.15µM* | · | ·
COc1cc(C2c3c(-c4ccccc4O)n[nH]c3C(=O)N2CCO)ccc1OCc1ccccc1 (centres undefined) | -14.1% | ? | -10.2% | ? | -11.3 | -27.3%

Screens (PubChem)
